Results filed as inconclusive are left out. Activity calls are given as the source filed them. Unless noted, calls follow the shape of the dose curve; as a rule, active = well fitted curve in the direction sought with a large enough effect in the repeat runs; inconclusive = weak or mixed curves; inactive = no such curve, though single readings can be large; an effect the other way counts as inactive or inconclusive.
Experiments:
[1] = qHTS assay to identify aromatase inhibitors - cell viability counter screen (AID 743084);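 also: cells stimulated with testosterone during compound exposure; nearly all actives have a fitted effect of over 55% in size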
[2] = qHTS assay to identify small molecule that activate the aryl hydrocarbon receptor (AhR) signaling pathway - cell viability counter screen (AID 743086);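 also: HepG2 liver cells carrying the AhR DRE luciferase reporter; series mostly up to about 70 µM; nearly all actives have a fitted effect of over 45% in size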
Procedure, shortened: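 HepG2-AhR-luc (HG2L7.5c1) cells, 4000/well, were preincubated 5 h at 37C, exposed to compound in qHTS format for 24 hr at 37C, then given CellTiter-Fluor for 30 min; viability was read as fluorescence in the reporter wells.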

[3] = target: Peroxisome proliferator-activated receptor gamma (Homo sapiens) (UniProt P37231); assay: qHTS assay to identify small molecule agonists of the peroxisome proliferator-activated receptor gamma (PPARg) signaling pathway (AID 743094; active = well fitted activation curve with a large enough effect in the signal ratio in the repeat runs, not every such curve was filed as active; the % refers to the signal ratio)
Peroxisome proliferator-activated receptor gamma (Homo sapiens), sequence (P37231 whole entry, looked up): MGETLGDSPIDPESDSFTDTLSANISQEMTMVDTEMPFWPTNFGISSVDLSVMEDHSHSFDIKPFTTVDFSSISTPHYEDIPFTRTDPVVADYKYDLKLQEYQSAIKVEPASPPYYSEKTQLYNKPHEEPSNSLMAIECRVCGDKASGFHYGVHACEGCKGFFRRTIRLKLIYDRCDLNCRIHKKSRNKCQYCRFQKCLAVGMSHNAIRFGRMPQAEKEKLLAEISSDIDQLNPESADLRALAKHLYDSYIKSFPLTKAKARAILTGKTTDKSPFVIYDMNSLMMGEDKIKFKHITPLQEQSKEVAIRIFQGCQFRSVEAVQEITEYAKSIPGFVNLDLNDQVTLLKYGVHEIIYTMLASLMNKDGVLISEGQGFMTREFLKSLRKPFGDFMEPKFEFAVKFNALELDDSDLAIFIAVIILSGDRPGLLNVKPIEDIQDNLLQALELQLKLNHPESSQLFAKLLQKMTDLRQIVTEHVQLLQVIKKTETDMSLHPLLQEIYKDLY
Procedure, shortened: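 Agonism was assessed in a beta-lactamase reporter system, HEK293H cells with a stably integrated UAS-bla construct under PPARg control; the 17 h treatment at 37C preceded a 1 h room-temperature FRET substrate read.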

[4] = target: Peroxisome proliferator-activated receptor gamma (Homo sapiens) (UniProt P37231); assay: qHTS assay to identify small molecule antagonists of the peroxisome proliferator-activated receptor gamma (PPARg) signaling pathway (AID 743191; calls by dose curve; also: series mostly up to about 63 µM; nearly all actives have a fitted effect of over 30% in size)
Procedure, shortened: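 GeneBLAzer PPARg UAS-bla HEK293H cells carrying a UAS-driven beta-lactamase reporter were plated at 3000 cells/well, preincubated 5 h at 37C, then given compound for 17 h at 37C; LiveBLAzer B/G FRET substrate was read after 1 h at room temperature.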

[5] = qHTS assay to identify small molecule antagonists of the peroxisome proliferator-activated receptor gamma (PPARg) signaling pathway - cell viability counter screen (AID 743194); also: nearly all actives have a fitted effect of over 55% in size
Procedure, shortened: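 PPARg-UAS-bla HEK293H cells were plated, rested 5 h at 37 C, then treated with compounds plus rosiglitazone (50 nM final) for 17 h at 37 C; viability was then read by CellTiter-Glo luminescence after 30 min at room temperature.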

[6] = qHTS assay for small molecule agonists of the antioxidant response element (ARE) signaling pathway - cell viability counter screen (AID 743203; calls by dose curve; also: nearly all actives have a fitted effect of over 55% in size)
Procedure, shortened: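 ATP content via CellTiter-Glo luminescence served as the viability measure. Cells: ARE-bla HepG2, 2,000 per well. Exposure: 16 hrs, 37C/5% CO2.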

[7] = qHTS assay for small molecule activators of the heat shock response signaling pathway - cell viability counter screen (AID 743209); also: nearly all actives have a fitted effect of over 50% in size
Procedure, shortened: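 Compounds dissolved in DMSO were added to overnight-plated HSE-bla HeLa cells and left 5 h at 37 C. Cell viability was quantified by luminescence using CellTiter-Glo.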

[8] = qHTS assay for small molecule activators of the heat shock response signaling pathway (AID 743210; active = well fitted activation curve with a large enough effect in the signal ratio in the repeat runs, with a control signal flat, not every such curve was filed as active; the % refers to the signal ratio; also: series mostly up to about 63 µM)
Procedure, shortened: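 Heat shock element–beta-lactamase HeLa reporter cells; qHTS with compounds for 5 h at 37 C; detection by FRET substrate fluorescence after 2.5 h at RT.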

[9] = qHTS assay to identify small molecule agonists of the peroxisome proliferator-activated receptor delta (PPARd) signaling pathway - cell viability counter screen (AID 743211); also: nearly all actives have a fitted effect of over 55% in size
Procedure, shortened: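 HEK293H PPARd-bla, 3000 cells/well; 5 h preincubation 37C/5% CO2; cpd in DMSO, 17 h 37C; B/G FRET substrate 2 h RT; CellTiter-Glo 30 min RT, luminescence.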

[10] = target: Vitamin D3 receptor (Homo sapiens) (UniProt P11473); assay: qHTS assay to identify small molecule agonists of the vitamin D receptor (VDR) signaling pathway (AID 743222; calls by dose curve)
Vitamin D3 receptor (Homo sapiens), sequence (P11473 whole entry, looked up): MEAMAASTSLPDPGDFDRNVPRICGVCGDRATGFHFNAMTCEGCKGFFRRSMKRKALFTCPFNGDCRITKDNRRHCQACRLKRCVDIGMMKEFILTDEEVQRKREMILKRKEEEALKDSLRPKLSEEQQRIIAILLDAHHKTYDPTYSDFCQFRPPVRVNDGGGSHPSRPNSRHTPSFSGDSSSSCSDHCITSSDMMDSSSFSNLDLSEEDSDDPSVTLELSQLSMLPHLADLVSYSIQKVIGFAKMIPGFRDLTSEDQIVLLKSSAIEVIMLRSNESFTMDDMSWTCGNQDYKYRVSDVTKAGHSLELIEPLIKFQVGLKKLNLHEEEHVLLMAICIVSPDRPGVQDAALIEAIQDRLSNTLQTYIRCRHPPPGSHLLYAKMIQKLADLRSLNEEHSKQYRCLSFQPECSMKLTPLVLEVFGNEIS
Procedure, shortened: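 Tox21 cell reporter format: VDR-bla line, 16 h compound exposure in 5% CO2 at 37C, then fluorescence intensity after 2 h with LiveBLAzer B/G FRET substrate.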

[11] = target: Vitamin D3 receptor (Homo sapiens) (UniProt P11473); assay: qHTS assay to identify small molecule antagonists of the vitamin D receptor (VDR) signaling pathway (AID 743223; active = well fitted inhibition curve with a large enough effect in the signal ratio in the repeat runs, not every such curve was filed as active; the % refers to the signal ratio)
Procedure, shortened: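 Antagonist mode uses 1alpha,25-dihydroxyvitamin D3 at 3 nM final as stimulus. VDR-bla cells receive compounds in DMSO, incubate 16 h at 37C, then a beta-lactamase FRET substrate for 2 h at room temperature before fluorescence measurement.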

[12] = target: Peroxisome proliferator-activated receptor delta (Homo sapiens) (UniProt Q03181); assay: qHTS assay to identify small molecule agonists of the peroxisome proliferator-activated receptor delta (PPARd) signaling pathway (AID 743212; calls by dose curve)
Peroxisome proliferator-activated receptor delta (Homo sapiens), sequence (Q03181 whole entry, looked up): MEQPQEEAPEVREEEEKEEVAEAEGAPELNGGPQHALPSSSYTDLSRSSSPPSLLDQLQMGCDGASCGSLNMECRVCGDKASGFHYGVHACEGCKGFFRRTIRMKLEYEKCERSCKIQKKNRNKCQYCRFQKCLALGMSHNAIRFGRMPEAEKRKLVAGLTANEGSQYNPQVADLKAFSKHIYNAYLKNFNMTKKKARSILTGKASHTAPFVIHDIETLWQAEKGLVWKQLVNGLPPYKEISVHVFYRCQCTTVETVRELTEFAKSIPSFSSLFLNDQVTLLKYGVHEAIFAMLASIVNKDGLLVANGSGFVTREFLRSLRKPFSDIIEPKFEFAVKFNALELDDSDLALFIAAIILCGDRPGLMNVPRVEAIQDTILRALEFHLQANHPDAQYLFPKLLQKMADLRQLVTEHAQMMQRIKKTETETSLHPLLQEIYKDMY
Procedure, shortened: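 Beta-lactamase reporter read by fluorescence (LiveBLAzer B/G FRET, 2 h, room temperature). Test agents, in DMSO, incubated at 37 C with PPARd-bla HEK293H cells.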

[13] = target: Peroxisome proliferator-activated receptor delta (Homo sapiens) (UniProt Q03181); assay: qHTS assay to identify small molecule antagonists of the peroxisome proliferator-activated receptor delta (PPARd) signaling pathway (AID 743215; active = well fitted inhibition curve with a large enough effect in the signal ratio in the repeat runs, not every such curve was filed as active; the % refers to the signal ratio;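 also: cells stimulated with agonist L165041 at 300 nM final during compound exposure; series mostly up to about 62 µM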)
Procedure, shortened: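 Here, a reporter line (HEK293H, beta-lactamase under a UAS) measures PPARd signaling. Compounds are tested against agonist L165041 at 300 nM final concentration over 17 h at 37 C, with fluorescence read after substrate.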

[14] = qHTS assay to identify small molecule agonists of the farnesoid-X-receptor (FXR) signaling pathway - cell viability counter screen (AID 743218); also: nearly all actives have a fitted effect of over 45% in size
Procedure, shortened: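 Quantitative HTS counter screen measuring ATP-based viability via CellTiter-Glo luminescence in HEK 293T cells carrying a UAS-driven beta-lactamase reporter, after 16 h compound exposure at 37 C.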

[15] = qHTS assay to identify small molecule antagonists of the farnesoid-X-receptor (FXR) signaling pathway - cell viability counter screen (AID 743221; active = well fitted cell-killing curve with a large enough effect in the repeat runs, not every such curve was filed as active; also: nearly all actives have a fitted effect of over 50% in size)
Procedure, shortened: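 Luminescence from CellTiter-Glo measures cytotoxicity in GeneBLAzer FXR-UAS-bla HEK 293T cells. Cells were exposed to compounds with 50 uM chenodeoxycholic acid (final) for 16 h at 37 C, in wells also used for the reporter readout.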

[16] = target: Aryl hydrocarbon receptor (Homo sapiens) (UniProt P35869); assay: qHTS assay to identify small molecule that activate the aryl hydrocarbon receptor (AhR) signaling pathway (AID 743085);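 also: HG2L7.5c1 human HepG2 liver cells with stably integrated DRE-driven firefly reporter; series mostly up to about 70 µM; nearly all actives have a fitted effect of over 15% in size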
Aryl hydrocarbon receptor (Homo sapiens), sequence (P35869 whole entry, looked up): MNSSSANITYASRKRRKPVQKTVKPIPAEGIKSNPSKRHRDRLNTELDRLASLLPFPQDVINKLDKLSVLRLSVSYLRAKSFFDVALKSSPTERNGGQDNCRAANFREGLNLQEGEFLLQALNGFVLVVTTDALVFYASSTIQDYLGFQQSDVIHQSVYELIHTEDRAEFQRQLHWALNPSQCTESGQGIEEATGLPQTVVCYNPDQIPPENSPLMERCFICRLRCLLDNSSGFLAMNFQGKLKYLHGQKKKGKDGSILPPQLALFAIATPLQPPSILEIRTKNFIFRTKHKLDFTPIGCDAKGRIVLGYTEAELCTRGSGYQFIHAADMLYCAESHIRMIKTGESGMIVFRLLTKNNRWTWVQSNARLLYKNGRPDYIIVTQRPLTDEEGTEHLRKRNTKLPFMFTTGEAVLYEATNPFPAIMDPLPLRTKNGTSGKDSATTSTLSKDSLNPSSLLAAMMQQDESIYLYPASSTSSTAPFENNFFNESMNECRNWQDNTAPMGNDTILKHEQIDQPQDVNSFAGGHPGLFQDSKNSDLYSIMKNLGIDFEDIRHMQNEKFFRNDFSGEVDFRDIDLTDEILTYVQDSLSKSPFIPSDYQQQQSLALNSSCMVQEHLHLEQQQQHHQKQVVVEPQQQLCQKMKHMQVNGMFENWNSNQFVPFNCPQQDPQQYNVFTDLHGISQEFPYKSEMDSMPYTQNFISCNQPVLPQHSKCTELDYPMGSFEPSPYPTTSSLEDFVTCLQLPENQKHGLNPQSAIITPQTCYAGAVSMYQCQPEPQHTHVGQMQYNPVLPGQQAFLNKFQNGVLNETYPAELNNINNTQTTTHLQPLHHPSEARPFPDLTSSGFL
Procedure, shortened: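 Cell line HG2L7.5c1 (human hepatoma, 20× DRE-luc). Plated, 5 h 37C, compound/DMSO added, 24 h 37C. CellTiter-Fluor 30 min 37C → fluorescence; then ONE-Glo 30 min RT → luminescence.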

[17] = qHTS assay to identify small molecule antagonists of the peroxisome proliferator-activated receptor delta (PPARd) signaling pathway - cell viability counter screen (AID 743213); also: nearly all actives have a fitted effect of over 50% in size
Procedure, shortened: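 In this counter screen, HEK293H cells carrying a UAS-beta-lactamase reporter are co-treated with test compounds and 300 nM L165041 (final) for 17 h at 37 C; cell viability is quantified by CellTiter-Glo luminescence.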

[18] = target: Bile acid receptor (Homo sapiens) (UniProt Q96RI1); assay: qHTS assay to identify small molecule antagonists of the farnesoid-X-receptor (FXR) signaling pathway (AID 743217; active = well fitted inhibition curve with a large enough effect in the signal ratio in the repeat runs, not every such curve was filed as active; the % refers to the signal ratio)
Bile acid receptor (Homo sapiens), sequence (Q96RI1 whole entry, looked up): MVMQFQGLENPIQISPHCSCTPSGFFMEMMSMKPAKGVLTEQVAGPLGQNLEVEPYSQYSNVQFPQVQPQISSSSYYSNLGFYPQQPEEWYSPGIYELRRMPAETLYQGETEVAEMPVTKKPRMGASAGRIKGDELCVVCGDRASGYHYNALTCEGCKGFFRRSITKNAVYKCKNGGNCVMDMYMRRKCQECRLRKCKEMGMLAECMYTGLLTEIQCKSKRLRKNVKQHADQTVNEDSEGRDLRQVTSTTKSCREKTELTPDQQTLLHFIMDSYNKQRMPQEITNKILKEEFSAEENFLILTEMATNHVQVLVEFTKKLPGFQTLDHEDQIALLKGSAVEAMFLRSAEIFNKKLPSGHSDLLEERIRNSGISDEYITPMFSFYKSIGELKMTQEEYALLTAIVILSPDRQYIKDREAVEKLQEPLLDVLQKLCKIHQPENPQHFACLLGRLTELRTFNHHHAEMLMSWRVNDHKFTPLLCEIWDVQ
Procedure, shortened: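 Test compounds are pin-transferred onto FXR-bla HEK 293T cells, then chenodeoxycholic acid is added at 50 uM final. After 16 h at 37 °C, LiveBLAzer B/G substrate is applied for 2 h at room temperature and fluorescence read.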

[19] = target: Bile acid receptor (Homo sapiens) (UniProt Q96RI1); assay: qHTS assay to identify small molecule agonists of the farnesoid-X-receptor (FXR) signaling pathway (AID 743220; active = well fitted activation curve with a large enough effect in the signal ratio in the repeat runs, not every such curve was filed as active; the % refers to the signal ratio)
Procedure, shortened: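 FXR-UAS-bla HEK 293T cells carrying a UAS-driven beta-lactamase reporter were plated for 5 h at 37C/5% CO2, then exposed to DMSO-dissolved Tox21 10K compounds for 16 h at 37C. A LiveBLAzer B/G FRET substrate was loaded for 2 h at room temperature before fluorescence reading.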

[20] = qHTS assay for small molecule agonists of the antioxidant response element (ARE) signaling pathway (AID 743202; active = well fitted activation curve with a large enough effect in the signal ratio in the repeat runs, not every such curve was filed as active; the % refers to the signal ratio)
Procedure, shortened: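 Following a 16 h, 37 C exposure of reporter HepG2 cells (ARE-driven beta-lactamase, 2,000 cells/well) to compounds, FRET substrate was applied for 2 h at room temperature and fluorescence intensity recorded.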

Measured: Potency

On1nnc2ccccc21
inactive: [1] | [2] | [3] | [4] | [5] | [6] | [7] | [8] | [9] | [10] | [11]

C[C@@H]1O[C@@H](O[C@@H]2[C@@H](O)[C@H](OCCc3ccc(O)c(O)c3)O[C@H](CO[C@@H]3O[C@H](CO)[C@@H](O)[C@H](O)[C@H]3O)[C@H]2OC(=O)/C=C/c2ccc(O)c(O)c2)[C@H](O)[C@H](O)[C@H]1O
not listed: [8] | [16] | [17] | [18] | [19] | [20]
inactive: all other assays above

CC1=C(C(=O)O)N2C(=O)[C@@H](NC(=O)[C@H](N)c3ccc(O)cc3)[C@H]2SC1
not listed: [3] | [4] | [7] | [10] | [12] | [13] | [20]
inactive: all other assays above

O=C(O)Cc1ccc(Cl)cc1Cl
not listed: [2] | [12] | [18] | [19] | [20]
inactive: all other assays above

CC(C)CC(=O)O
not listed: [4] | [16] | [18] | [19] | [20]
inactive: all other assays above

Cc1ccc(S(=O)(=O)O)c(C)c1
not listed: [16] | [17] | [18] | [19]
inactive: all other assays above

CCCCOC(=O)c1ccccc1
not listed: [8] | [16] | [17] | [18] | [19]
inactive: all other assays above

Cc1cccc(C)c1OCC(C)N (stereo not drawn)
not listed: [7] | [10] | [11] | [12] | [13] | [16] | [17] | [19]
inactive: all other assays above

CCCCCCN
not listed: [3] | [4] | [8] | [12] | [17] | [18] | [19] | [20]
inactive: all other assays above
